# In PubChem BioAssay AID1159580 (chemical genetic matrix, 2015):
# The campaign covered roughly 5,500 compounds. About 2,000 (36%) were called active. Not shown: some 18% with an inconclusive outcome. The list shows a part of the results. A number with no mark means an inactive call. No stated cut-off is given here; in the data, active means normalized growth mostly below about 0.91 (no sharp cut-off); inconclusive means no clear call, values can overlap the other calls; inactive means mostly above about 0.92.
# Experiment: chemical genetic growth profiling, strain panel (AID 1159580);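 further: tested at 20 µM; growth read once vehicle control cultures reached saturation at 30 °C; 1 = growth at the plate median or of vehicle wells; lower values mean less growth of the strain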
# Conditions: growth OD
smiles,measurement,setting,value
CC1=C2CCC3C(CC[C@]4(C)C(=O)CCC34)[C@@]2(C)CCC1=O (some centres not stated),normalized growth,"S. cerevisiae deletion strains, locus YJR075W, strain HOC1, hits give low values",0.968
same,normalized growth,"S. cerevisiae deletion strains, locus YKL009W, strain mrt4, hits give low values",0.948
same,normalized growth,"S. cerevisiae deletion strains, locus YKL068W, hits give low values",0.985
same,normalized growth,"S. cerevisiae deletion strains, locus YKL085W, strain MDH1 (second series), hits give low values",0.983
same,normalized growth,"S. cerevisiae deletion strains, locus YKL085W, strain MDH1, hits give low values",0.983
same,normalized growth,"S. cerevisiae deletion strains, locus YKL160W, strain elf1, hits give low values",0.936
same,normalized growth,"S. cerevisiae deletion strains, locus YKL190W, strain CNB1, hits give low values",0.98
same,normalized growth,"S. cerevisiae deletion strains, locus YKR001C, strain vps1, hits give low values",0.9
same,normalized growth,"S. cerevisiae deletion strains, locus YKR026C, strain gcn3, hits give low values",0.998
same,normalized growth,"S. cerevisiae deletion strains, locus YKR091W, strain srl3, hits give low values",0.985
same,normalized growth,"S. cerevisiae deletion strains, locus YLL001W, strain dnm1, hits give low values",0.937
same,normalized growth,"S. cerevisiae deletion strains, locus YLL026W, hits give low values",0.994
same,normalized growth,"S. cerevisiae deletion strains, locus YLL041C, strain sdh2, hits give low values",0.984
same,normalized growth,"S. cerevisiae deletion strains, locus YLR027C, strain aat2, hits give low values",0.948
same,normalized growth,"S. cerevisiae deletion strains, locus YLR039C, strain RIC1, hits give low values",0.587 (active)
same,normalized growth,"S. cerevisiae deletion strains, locus YLR058C, strain SHM2, hits give low values",0.976
same,normalized growth,"S. cerevisiae deletion strains, locus YLR102C, strain apc9, hits give low values",0.977
same,normalized growth,"S. cerevisiae deletion strains, locus YLR113W, strain HOG1, hits give low values",0.974
same,normalized growth,"S. cerevisiae deletion strains, locus YLR221C, strain rsa3, hits give low values",0.994
same,normalized growth,"S. cerevisiae deletion strains, locus YLR258W, strain gsy2, hits give low values",0.959
same,normalized growth,"S. cerevisiae deletion strains, locus YLR262C, strain YPT6 (second series), hits give low values",0.655 (active)
same,normalized growth,"S. cerevisiae deletion strains, locus YLR262C, strain YPT6, hits give low values",0.613
same,normalized growth,"S. cerevisiae deletion strains, locus YLR268W, strain sec22, hits give low values",1.02
same,normalized growth,"S. cerevisiae deletion strains, locus YLR320W, strain mms22, hits give low values",0.94
same,normalized growth,"S. cerevisiae deletion strains, locus YLR330W, strain CHS5, hits give low values",0.982
same,normalized growth,"S. cerevisiae deletion strains, locus YLR342W, strain FKS1 (second series), hits give low values",0.811
same,normalized growth,"S. cerevisiae deletion strains, locus YLR342W, strain FKS1, hits give low values",0.951
same,normalized growth,"S. cerevisiae deletion strains, locus YLR357W, strain rsc2, hits give low values",1.01
same,normalized growth,"S. cerevisiae deletion strains, locus YLR370C, strain arc18, hits give low values",0.986
same,normalized growth,"S. cerevisiae deletion strains, locus YLR371W, strain rom2, hits give low values",0.983
same,normalized growth,"S. cerevisiae deletion strains, locus YLR384C, strain iki3, hits give low values",0.983
same,normalized growth,"S. cerevisiae deletion strains, locus YLR418C, strain cdc73, hits give low values",0.771 (active)
same,normalized growth,"S. cerevisiae deletion strains, locus YML016C, strain PPZ1, hits give low values",0.965
same,normalized growth,"S. cerevisiae deletion strains, locus YML032C, strain rad52, hits give low values",0.966
same,normalized growth,"S. cerevisiae deletion strains, locus YML120C, strain ndi1, hits give low values",0.955
same,normalized growth,"S. cerevisiae deletion strains, locus YML124C, strain tub3, hits give low values",0.969
same,normalized growth,"S. cerevisiae deletion strains, locus YMR058W, strain fet3, hits give low values",0.976
same,normalized growth,"S. cerevisiae deletion strains, locus YMR078C, strain ctf18, hits give low values",0.953
same,normalized growth,"S. cerevisiae deletion strains, locus YMR125W, strain sto1, hits give low values",0.993
same,normalized growth,"S. cerevisiae deletion strains, locus YMR129W, hits give low values",0.993
same,normalized growth,"S. cerevisiae deletion strains, locus YMR205C, strain PFK2, hits give low values",0.9
same,normalized growth,"S. cerevisiae deletion strains, locus YMR223W, strain ubp8, hits give low values",0.9 (active)
same,normalized growth,"S. cerevisiae deletion strains, locus YMR231W, strain pep5, hits give low values",0.976
same,normalized growth,"S. cerevisiae deletion strains, locus YMR263W, strain SAP30, hits give low values",0.971
same,normalized growth,"S. cerevisiae deletion strains, locus YMR307W, strain GAS1, hits give low values",0.759
same,normalized growth,"S. cerevisiae deletion strains, locus YNL067W, strain RPL9B, hits give low values",0.987
same,normalized growth,"S. cerevisiae deletion strains, locus YNL071W, strain lat1, hits give low values",0.863 (active)
same,normalized growth,"S. cerevisiae deletion strains, locus YNL128W, strain TEP1, hits give low values",0.99
same,normalized growth,"S. cerevisiae deletion strains, locus YNL153C, strain GIM3, hits give low values",0.99
same,normalized growth,"S. cerevisiae deletion strains, locus YNL183C, strain NPR1, hits give low values",0.839
same,normalized growth,"S. cerevisiae deletion strains, locus YNL209W, strain ssb2, hits give low values",0.962
same,normalized growth,"S. cerevisiae deletion strains, locus YNL233W, strain BNI4, hits give low values",0.962
same,normalized growth,"S. cerevisiae deletion strains, locus YNL248C, strain rpa49, hits give low values",1.01
same,normalized growth,"S. cerevisiae deletion strains, locus YNL250W, strain rad50, hits give low values",0.951
same,normalized growth,"S. cerevisiae deletion strains, locus YNL271C, strain bni1, hits give low values",0.957
same,normalized growth,"S. cerevisiae deletion strains, locus YNL298W, strain CLA4, hits give low values",0.929
same,normalized growth,"S. cerevisiae deletion strains, locus YNL307C, strain MCK1, hits give low values",0.695 (active)
same,normalized growth,"S. cerevisiae deletion strains, locus YNL322C, strain KRE1 (second series), hits give low values",0.986
same,normalized growth,"S. cerevisiae deletion strains, locus YNL322C, strain KRE1, hits give low values",0.983
same,normalized growth,"S. cerevisiae deletion strains, locus YNR049C, strain mso1, hits give low values",0.997
same,normalized growth,"S. cerevisiae deletion strains, locus YNR052C, strain pop2, hits give low values",0.89 (active)
same,normalized growth,"S. cerevisiae deletion strains, locus YOL006C, strain TOP1, hits give low values",0.729
same,normalized growth,"S. cerevisiae deletion strains, locus YOL012C, strain htz1",1.08
same,normalized growth,"S. cerevisiae deletion strains, locus YOL147C, strain pex11, hits give low values",0.959
same,normalized growth,"S. cerevisiae deletion strains, locus YOR001W, strain rrp6, hits give low values",1.01
same,normalized growth,"S. cerevisiae deletion strains, locus YOR061W, strain CKA2, hits give low values",0.979
same,normalized growth,"S. cerevisiae deletion strains, locus YOR069W, strain VPS5, hits give low values",0.973
same,normalized growth,"S. cerevisiae deletion strains, locus YOR070C, strain gyp1, hits give low values",0.959
same,normalized growth,"S. cerevisiae deletion strains, locus YOR080W, strain dia2, hits give low values",0.995
same,normalized growth,"S. cerevisiae deletion strains, locus YOR083W, strain WHI5, hits give low values",0.915
same,normalized growth,"S. cerevisiae deletion strains, locus YOR106W, strain vam3, hits give low values",0.944
same,normalized growth,"S. cerevisiae deletion strains, locus YOR136W, strain idh2, hits give low values",0.961
same,normalized growth,"S. cerevisiae deletion strains, locus YOR144C, strain elg1, hits give low values",0.958
same,normalized growth,"S. cerevisiae deletion strains, locus YOR184W, strain ser1, hits give low values",0.719 (active)
same,normalized growth,"S. cerevisiae deletion strains, locus YOR231W, strain MKK1, hits give low values",0.955
same,normalized growth,"S. cerevisiae deletion strains, locus YOR265W, strain rbl2, hits give low values",0.985
same,normalized growth,"S. cerevisiae deletion strains, locus YOR270C, strain vph1, hits give low values",0.844
same,normalized growth,"S. cerevisiae deletion strains, locus YOR290C, strain snf2, hits give low values",0.898
same,normalized growth,"S. cerevisiae deletion strains, locus YOR316C, strain cot1, hits give low values",0.98
same,normalized growth,"S. cerevisiae deletion strains, locus YPL051W, strain arl3, hits give low values",0.921
same,normalized growth,"S. cerevisiae deletion strains, locus YPL055C, strain LGE1, hits give low values",0.871
same,normalized growth,"S. cerevisiae deletion strains, locus YPL078C, strain atp4, hits give low values",0.887 (active)
same,normalized growth,"S. cerevisiae deletion strains, locus YPL106C, strain sse1, hits give low values",1
same,normalized growth,"S. cerevisiae deletion strains, locus YPL240C, strain hsp82, hits give low values",0.987
same,normalized growth,"S. cerevisiae deletion strains, locus YPL241C, strain CIN2, hits give low values",0.986
same,normalized growth,"S. cerevisiae deletion strains, locus YPL256C, strain CLN2, hits give low values",0.927
same,normalized growth,"S. cerevisiae deletion strains, locus YPR119W, strain clb2, hits give low values",0.979
same,normalized growth,"S. cerevisiae deletion strains, locus YPR141C, strain kar3, hits give low values",0.951
same,normalized growth,"S. cerevisiae deletion strains, locus YPR163C, strain tif3, hits give low values",0.927
same,normalized growth,"S. cerevisiae deletion strains, locus YPR167C, strain met16, hits give low values",0.972
same,normalized growth,"S. cerevisiae deletion strains, strain wtn01, hits give low values",0.964
same,normalized growth,"S. cerevisiae strains, strain wild type, hits give low values",0.942
